SMN2 splice up: enhancers of SMN2 splice variant expression | AID 1458 | HEK293 SMN2-luciferase splicing reporter, luminescence, 30-36 h | Potency, µM (doses to about 46.1 µM), without a hit: at the highest dose activity change, positive = activation, hits mostly activators | actives 2.8% (n = 210,000); note: % of control where 0% means no effect; nearly all actives have a fitted effect of over 55% in size
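HEK293 cells carry an SMN2 minigene-luciferase reporter in which exon 7 inclusion puts luciferase in frame. Cells were seeded at 2000 cells/well, attached for 10-12 hours, then exposed to compounds for 30-36 hours at 37C before ONE-Glo luminescence.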
Rab9 prom act: activators of Rab9 promoter; Potency, µM (doses to about 9.22 µM), for the others: at the top dose activation, negative = inhibition, usual class: activators; Huh7 Rab9 promoter-luciferase reporter, luminescence, 24 h; actives 2.8% (n = 320,000); note: % of control where 0% means no effect; nearly all actives have a fitted effect of over 60% in size
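Luminescence read-out: Huh7 cells stably expressing Rab9-luciferase, treated 24 h with compound at 37 °C, then lysed with luciferase reagent for 10 min at ambient before reading.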
NPC1 promoter act: activators of NPC1 promoter; Huh7 NPC1 promoter luciferase reporter, 24 h; Potency, µM (top dose mostly 9.22 µM), for inactives: at the top dose activation, usual class: activators; actives 2.4% (n = 320,000); note: % of control where 0% means no effect; nearly all actives have a fitted effect of over 60% in size
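In 1536-well qHTS, Huh7 cells harboring an NPC1 promoter–luciferase construct received compound for 24 h; activation was quantified by luminescence following luciferase reagent addition.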
ELG1 genotox: inducers of genotoxicity in HEK293T ELG1-luciferase cells | HEK293T ELG1-luciferase reporter, luminescence, 16 h | Potency, µM (titrated, usually from 46 µM), inactives show at the top dose activity change, positive = activation, actives largely listed as activators | actives 1.3% (n = 330,000) | AID 504466; note: % of control where 0% means no effect; nearly all actives have a fitted effect of over 60% in size
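Reporter readout depends on ELG1 protein level, which increases with genetic stress. After 16 hr compound exposure at 37 °C, luciferase activity was quantified using ONE-Glo.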
FLuc counter: counter-screen for miR-21 project: firefly luciferase inhibitors or activators | purified FLuc, Km substrates, luminescence inhibition | Potency, µM (series often up to 57.5 µM), inactives show top-dose activity change, negative = inhibition, hits mostly inhibitors | actives 6.9% (n = 360,000);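 note: plate controls were vehicle for no effect and reference inhibitor for full effect; nearly all actives have a fitted effect of over 55% in size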
Target sequence (P08659 whole entry, looked up): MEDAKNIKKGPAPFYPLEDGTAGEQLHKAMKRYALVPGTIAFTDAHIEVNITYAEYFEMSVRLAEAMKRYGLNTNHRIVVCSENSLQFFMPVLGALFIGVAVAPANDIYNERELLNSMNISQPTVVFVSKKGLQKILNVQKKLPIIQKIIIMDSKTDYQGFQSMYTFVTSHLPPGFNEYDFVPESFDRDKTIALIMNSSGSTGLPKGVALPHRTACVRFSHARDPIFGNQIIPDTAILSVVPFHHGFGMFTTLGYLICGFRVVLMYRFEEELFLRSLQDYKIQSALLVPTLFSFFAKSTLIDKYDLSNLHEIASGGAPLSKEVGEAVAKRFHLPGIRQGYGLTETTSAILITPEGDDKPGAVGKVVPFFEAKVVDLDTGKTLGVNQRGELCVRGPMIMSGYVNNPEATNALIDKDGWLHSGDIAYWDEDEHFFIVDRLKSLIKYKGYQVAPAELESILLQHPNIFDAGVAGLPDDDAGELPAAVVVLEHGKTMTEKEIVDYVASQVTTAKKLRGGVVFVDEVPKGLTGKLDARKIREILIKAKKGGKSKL
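Biochemical qHTS of compounds, final roughly 60 µM downward over six points, against 10 nM purified firefly luciferase using Km concentrations of substrates (10 uM D-luciferin, 10 uM ATP) in Tris acetate pH 7.5 buffer; luminescence output.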
Active calls of the source: *; ? = inconclusive; . = no result shown; [ ] = another dose, or the depositor's remark. An excerpt weighted towards active compounds, which were near 7.4% of everything screened. Calls come from the whole dose curve; as a rule, active = well fitted curve in the direction sought with a large enough effect; inconclusive = small, poorly fitted or top-dose-only effect, or another doubt; inactive = no such curve, though single readings can be large; an effect the other way counts as inactive or inconclusive. Potency is the fitted concentration of half-maximal effect.

SMILES	SMN2 splice up	Rab9 prom act	NPC1 promoter act	ELG1 genotox	FLuc counter
CCOc1ccc(NC(=O)c2ccc3nccnc3c2)cc1	-26.4%	?	21.0%	?	16.9µM*
Cc1occc1C(=O)Nc1cccc(C(=O)O)c1	?	2.82µM*	2.24µM*	?	9.53µM*
CCOc1ccc(NC(=O)c2ccc3c(=O)n4c(nc3c2)CCCCC4)cc1	5.8%	-8.5%	-8.6%	-3.5%	2.9%
N/C(=N\OC(=O)c1ccccc1Cl)c1ccncc1	.	4.1%	25.6%	-14.6%	?
CCOC(=O)C1=NN(c2ccc(Cl)cc2)C(=O)C1	.	?	?	?	9.53µM*
CCc1cnc2c(c1SCC(=O)Nc1ccc(C(=O)OC)cc1)c(=O)n(C)c(=O)n2C	.	.	.	.	-0.4%
CCOc1ccc(N2CC(=O)N(c3ccc(OCC)cc3)CC2=O)cc1	-10.7%	0.4%	-2.7%	1.3%	-7.8%
Cc1cccc(-n2c(SCC(=O)Nc3ncc(Cl)cc3Cl)nc3ccccc32)c1	-7.3%	8.9%	-5.9%	-6.7%	1.4%
CCOC(=O)Cc1csc(NC(=O)COc2ccccc2OC)n1	.	3.1%	3.3%	0.1%	-3.6%
OCCC1CN(Cc2ccon2)CCN1Cc1ccccc1 (stereo not given)	.	-2.4%	1.2%	-0.1%	-1.3%
Clc1ccc(-c2csc(Nc3ccccc3)[n+]2Cc2ccco2)c(Cl)c1	-47.4%	2.82µM*	?	10.5%	12µM*
O=C(Nc1ccc(-c2nc3ccccc3s2)c(OC(=O)c2ccccc2)c1)c1ccccc1	2.82µM*	1.41µM*	1.58µM*	?	?
Cn1c(/N=C/c2ccc3c(c2)OCO3)nc2ccccc21	-2.7%	-2.6%	-3.7%	1.6%	0.239µM*
COC(=O)c1ccc(-c2nc3ccc(C)cc3o2)cc1	4.47µM*	?	?	?	1.2µM*
COc1ccc(CCC(=O)Nc2ccc(Br)cn2)cc1	-4.4%	-0.6%	0.0%	-0.6%	-0.6%
O=C(COc1ccc2oc(-c3ccco3)cc(=O)c2c1)N1CCCCC1	3.0%	3.5%	3.1%	-0.8%	16.9µM*
C=CCn1c(=O)c2ccccc2n2c(SCC(=O)NCC)nnc12	.	-6.0%[1.84 µM]	-3.3%	-3.4%	5.7%
CCOc1ccc(NC(=O)CN(C)C(=O)CCNC(=O)c2ccco2)cc1OCC	.	-5.5%	1.4%	5.8%	-0.4%
O=C(Nc1cccnc1)c1cc(-c2ccc(Br)cc2)nc2ccccc12	.	0.1%	-0.1%	0.0%	16.9µM*
Cc1cc(OCC(=O)Nc2cccc(S(=O)(=O)NC3=NCCCCC3)c2)ccc1Cl	-14.2%	-0.2%	-0.4%	-4.7%	16.9µM*
CCOc1ccc(N2C(=O)c3ccccc3NC2(C)CC)cc1 (stereo not given)	.	3.55µM*	?	?	.
CN(C)c1ccc(C=Nc2ccccc2C(N)=O)cc1	12.6µM*	0.794µM*	3.16µM*	10.3µM*	1.51µM*
COC(=O)c1ccccc1S(=O)(=O)N1CCC(C(=O)N(C)CCOc2ccccc2)CC1	.	-5.1%	-0.8%	1.2%	4.5%
CCOc1ccccc1OCCCCOc1ccccc1F	0.2%	-5.9%	-8.3%	-0.2%	-9.1%
Cc1ccc(-n2c(=O)c3cccnc3n2CC(=O)NCc2ccc(Cl)cc2)cc1	-7.7%	.	.	.	-15.3%
SMILES	SMN2 splice up	Rab9 prom act	NPC1 promoter act	ELG1 genotox	FLuc counter
O=C(N/N=C/c1cn(-c2ccccc2)nc1-c1cc2ccccc2o1)c1ccncc1	7.08µM*	2.24µM*	2.82µM*	?	1.9µM*
O=C(Nc1ccc(-c2cn3ccsc3n2)cc1)C1CC1	?	1.58µM*	2.24µM*	?	2.69µM*
COc1ccccc1CNC(=O)C1CCN(c2nc3ccc(Cl)cc3[nH]2)CC1	.	.	.	.	-17.1%
CC(C)C[C@@H](NC(=O)C1CCC(CNC(=O)[C@H](Cc2ccccc2)NC(=O)OC(C)(C)C)CC1)C(=O)O (stereo not given in full)	.	1.1%	-6.5%	1.1%	0.6%
O=C(/C=C/c1ccccc1)NC(=O)c1ccccc1O	.	?	?	?	1.69µM*
COc1ccc(C(=O)NCCSC2CCCCC2)cc1	15.8µM*	?	?	?	13.5µM*
CC(C)Oc1ccccc1/C=N/NC(=O)c1ccccc1Cl	.	-0.4%	25.6%	0.5%	?
CCOC(=O)Cc1csc(NC(=O)c2csc3c2CCCC3)n1	-35.5%	-6.1%	-2.0%	-4.7%	4.78µM*
Cc1ccc(C)c(NC(=O)CCN2C(=O)[C@@H]3Cc4ccccc4CN3C2=O)c1	.	0.1%	17.5%	-1.6%	2.8%
O=C(C[n+]1cc(-c2ccccc2)n2c1CCC2)N1c2ccccc2Sc2ccccc21	-17.7%	-1.0%	-1.6%	-5.8%	2.1%
Nc1nc(CSc2n[nH]c(-c3ccccc3)n2)nc(Nc2ccccc2)n1	-35.2%	-1.4%	-1.6%	-17.9%	-9.5%
COc1ccc(C2CC2C(=O)c2ccccn2)cc1 (stereo not given)	11.6%	?	?	6.0%	16.9µM*
O=C(NCCO)c1ccc2c3n(nc2c1)-c1ccccc1CO3	.	2.82µM*	0.501µM*	?	2.13µM*
COc1ccc2c3c(c(=O)oc2c1)C1O[C@](c2ccsc2)(Cc2ccccc21)O3	.	0.3%[1.84 µM]	-1.0%[1.84 µM]	.	-6.6%[11.5 µM]
CCc1ccc(-c2nc(CS(=O)CC(=O)NCCCN3CCOCC3)c(C)o2)cc1 (stereo not given)	.	0.0%	10.4%	6.1%	?
Cc1ccc(NC(=O)CCN2C(=O)c3ccccc3Sc3ncccc32)cc1	.	-9.8%	2.1%	0.3%	-4.5%
c1ccc2c(c1)nc(Nc1ccc(N3CCCCC3)cc1)c1nncn12	.	-5.0%	1.1%	1.0%	4.78µM*
COc1ccc(N2CCN(Cc3nc4ccsc4c(=O)[nH]3)CC2)cc1	4.5%	-2.0%	-3.8%	-0.8%	-1.6%
Cc1cccc(NC(=O)c2cn(-c3ccccc3)nc2-c2ccccc2)c1	8.3%	-1.3%	-2.1%	1.2%	13.5µM*
CCOc1ccc(C(=O)NC(Cc2ccccc2)C(=O)OC)cc1 (stereo not given)	7.6%	?	27.5%	7.8%	4.78µM*
CNS(=O)(=O)c1cn(CC(=O)Nc2cccc(OC)c2)cc1S(=O)(=O)NC	.	.	.	.	-5.0%
CCOc1ccc(C(=O)NCCc2csc(-c3cccc(C)c3)n2)cc1	.	.	.	.	16.9µM*
CCC1C(=O)n2nc(-c3ccccc3)cc2N=C1C (stereo not given)	12.6µM*	2.82µM*	?	?	13.5µM*
O=C(O)CSCc1cn2cc(Cl)ccc2n1	18.5%	-5.2%	-2.4%	-4.7%	-17.5%
CCNC(=O)c1c(NC(=O)Cc2coc3ccc(CC)cc23)sc2c1CCCC2	-2.8%	.	.	.	2.2%
N/C(=N\OC(=O)c1ccc(Cl)cc1Cl)c1ccccn1	.	0.112µM*	0.316µM*	0.259µM*	0.0953µM*
Cc1c(/C=N/NC(=O)c2ccc(O)cc2)c2ccccn2c1C(=O)c1ccc(F)cc1	-34.7%	6.5%	4.6%	-8.1%	?
